In the supplement of paper PMC10849652:
The full data set covers some 7,900 targets. This sample favours those with a hit. About 0.6% of all pairs of compound and target were hits.

Tests used:
Experiment in all cases: log2 fold change, soluble protein after heating vs DMSO (PISA); higher = thermal stabilisation; K562 cells, 10 uM, 30 min; active = over 0.2 and 3.5 SD of the protein, either way, in both replicates (recomputed)
[1] = compound: COC1=CC=C(C=C1)CN2C=CC3=C2C=C(C=C3)C(=O)NO
Outline: (§1)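 Soluble protein was quantified by TMTpro 16plex LC-MS/MS after channel sums were equalised. It was obtained as the supernatant after 21,000xg for 90 min from pooled aliquots of K562 cells (2×10^6 cells/mL, 10 μM compound, 30 min) heated for 3 min across 48°C-58°C and extracted in PBS with 0.5% NP-40 at 4°C. Thermal stability values are relative to control samples and come from duplicates. They are given as log2 fold changes.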

filanesib = compound: CON(C)C(=O)N1N=C(c2cc(F)ccc2F)S[C@@]1(CCCN)c1ccccc1 [filanesib]
Outline: as §1

zotarolimus = compound: CO[C@H]1C[C@@H]2CC[C@@H](C)[C@@](O)(O2)C(=O)C(=O)N2CCCC[C@H]2C(=O)O[C@H]([C@H](C)C[C@@H]2CC[C@H](n3cnnn3)[C@H](OC)C2)CC(=O)[C@H](C)/C=C(\C)[C@@H](O)[C@@H](OC)C(=O)[C@H](C)C[C@H](C)/C=C/C=C/C=C/1C [zotarolimus]
Outline: as §1

idasanutlin = compound: COc1cc(C(=O)O)ccc1NC(=O)[C@@H]1N[C@@H](CC(C)(C)C)[C@](C#N)(c2ccc(Cl)cc2F)[C@H]1c1cccc(Cl)c1F [idasanutlin]
Outline: as §1

alisertib = compound: COc1cc(Nc2ncc3c(n2)-c2ccc(Cl)cc2C(c2c(F)cccc2OC)=NC3)ccc1C(=O)O [alisertib]
Outline: as §1

[2] = compound: COc1cc2nc(-c3cc(F)ccc3O)nc(N[C@@H]3CNC[C@H]3C(C)(C)O)c2cc1OC
Outline: as §1

gefitinib = compound: COc1cc2ncnc(Nc3ccc(F)c(Cl)c3)c2cc1OCCCN1CCOCC1 [gefitinib]
Outline: as §1

[3] = compound: COc1cccc2cc(-c3nc([C@H]4CC[C@H](C(=O)O)CC4)n4ncnc(N)c34)[nH]c12
Outline: as §1

lapatinib = compound: CS(=O)(=O)CCNCc1ccc(-c2ccc3ncnc(Nc4ccc(OCc5cccc(F)c5)c(Cl)c4)c3c2)o1 [lapatinib]
Outline: as §1

pictilisib = compound: CS(=O)(=O)N1CCN(Cc2cc3nc(-c4cccc5[nH]ncc45)nc(N4CCOCC4)c3s2)CC1 [pictilisib]
Outline: as §1

Measured: log2 fold change

GUSB (UniProt P08236)
inactive: [1] -0.063 | filanesib -0.016 | zotarolimus 0.014 | idasanutlin 0.034 | alisertib 0.022 | [2] -0.084 | gefitinib -0.013 | [3] -0.027 | lapatinib 0.016 | pictilisib 0.098

GALNT2 (UniProt Q10471)
Chain of UniProt Q10471 (Q10471 whole entry, looked up): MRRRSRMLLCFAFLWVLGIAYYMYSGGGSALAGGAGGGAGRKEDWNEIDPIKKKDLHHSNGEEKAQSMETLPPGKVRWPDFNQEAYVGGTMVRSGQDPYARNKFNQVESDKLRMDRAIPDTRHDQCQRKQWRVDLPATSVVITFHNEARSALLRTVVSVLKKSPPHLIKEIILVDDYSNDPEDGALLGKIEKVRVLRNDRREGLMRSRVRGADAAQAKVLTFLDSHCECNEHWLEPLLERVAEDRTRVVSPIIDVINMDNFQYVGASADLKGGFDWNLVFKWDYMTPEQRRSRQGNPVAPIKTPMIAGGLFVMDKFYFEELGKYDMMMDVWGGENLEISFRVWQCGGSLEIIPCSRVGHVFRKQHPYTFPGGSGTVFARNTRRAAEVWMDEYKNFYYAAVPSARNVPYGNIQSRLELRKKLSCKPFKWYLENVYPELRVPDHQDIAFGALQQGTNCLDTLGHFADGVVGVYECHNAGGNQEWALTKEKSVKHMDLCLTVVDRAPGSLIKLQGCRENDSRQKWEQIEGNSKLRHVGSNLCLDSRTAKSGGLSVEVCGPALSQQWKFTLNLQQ
inactive: [1] 0.018 | filanesib -0.025 | zotarolimus 0.043 | idasanutlin -0.065 | alisertib -0.03 | [2] -0.042 | gefitinib 0.059 | [3] -0.012 | lapatinib 0.036 | pictilisib -0.01

HBZ (UniProt P02008)
Chain of UniProt P02008 (P02008 whole entry, looked up): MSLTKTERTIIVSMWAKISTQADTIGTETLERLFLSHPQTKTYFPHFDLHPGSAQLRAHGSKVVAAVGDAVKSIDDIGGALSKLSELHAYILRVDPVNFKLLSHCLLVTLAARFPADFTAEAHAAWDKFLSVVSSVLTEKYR
inactive: [1] 0.012 | filanesib -0.003 | zotarolimus 0.035 | idasanutlin 0.045 | alisertib -0.077 | [2] -0.055 | gefitinib 0.003 | [3] 0.093 | lapatinib 0.007 | pictilisib -0.006

HIP1 (UniProt O00291)
inactive: [1] 0.022 | filanesib -0.026 | zotarolimus 0.017 | idasanutlin -0.003 | alisertib -0.269 | [2] 0.029 | gefitinib 0.016 | [3] 0.047 | lapatinib 0.059 | pictilisib 0

GOLPH3 (UniProt Q9H4A6)
inactive: [1] 0.011 | filanesib -0.03 | zotarolimus 0.048 | idasanutlin -0.057 | alisertib -0.024 | [2] 0.131 | gefitinib 0.023 | [3] 0.012 | lapatinib -0.055 | pictilisib -0.051

GTF3C5 isoform 3 (UniProt Q9Y5Q8)
inactive: [1] -0.115 | filanesib -0.039 | zotarolimus 0.116 | idasanutlin -0.068 | alisertib 0.064 | [2] 0.024 | gefitinib -0.003 | [3] -0.034 | lapatinib 0.13 | pictilisib -0.148

GABARAPL1 isoform 2 (UniProt Q9H0R8)
Chain of UniProt Q9H0R8 (Q9H0R8 whole entry, looked up): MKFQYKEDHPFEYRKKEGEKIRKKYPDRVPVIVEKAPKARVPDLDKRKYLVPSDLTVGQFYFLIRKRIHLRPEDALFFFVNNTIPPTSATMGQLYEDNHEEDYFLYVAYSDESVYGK
inactive: [1] 0.053 | filanesib -0.054 | zotarolimus 0.024 | idasanutlin -0.112 | alisertib 0.024 | [2] 0.007 | gefitinib 0.021 | [3] -0.01 | lapatinib -0.026 | pictilisib 0.115

HSPA8 (UniProt E9PN89)
inactive: [1] -0.312 | filanesib 0.126 | zotarolimus -0.036 | idasanutlin 0.113 | alisertib 0.042 | [2] 0.191 | gefitinib 0.035 | [3] 0.126 | lapatinib -0.426 | pictilisib 0.134

GNPAT (UniProt O15228)
Chain of UniProt O15228 (O15228 whole entry, looked up): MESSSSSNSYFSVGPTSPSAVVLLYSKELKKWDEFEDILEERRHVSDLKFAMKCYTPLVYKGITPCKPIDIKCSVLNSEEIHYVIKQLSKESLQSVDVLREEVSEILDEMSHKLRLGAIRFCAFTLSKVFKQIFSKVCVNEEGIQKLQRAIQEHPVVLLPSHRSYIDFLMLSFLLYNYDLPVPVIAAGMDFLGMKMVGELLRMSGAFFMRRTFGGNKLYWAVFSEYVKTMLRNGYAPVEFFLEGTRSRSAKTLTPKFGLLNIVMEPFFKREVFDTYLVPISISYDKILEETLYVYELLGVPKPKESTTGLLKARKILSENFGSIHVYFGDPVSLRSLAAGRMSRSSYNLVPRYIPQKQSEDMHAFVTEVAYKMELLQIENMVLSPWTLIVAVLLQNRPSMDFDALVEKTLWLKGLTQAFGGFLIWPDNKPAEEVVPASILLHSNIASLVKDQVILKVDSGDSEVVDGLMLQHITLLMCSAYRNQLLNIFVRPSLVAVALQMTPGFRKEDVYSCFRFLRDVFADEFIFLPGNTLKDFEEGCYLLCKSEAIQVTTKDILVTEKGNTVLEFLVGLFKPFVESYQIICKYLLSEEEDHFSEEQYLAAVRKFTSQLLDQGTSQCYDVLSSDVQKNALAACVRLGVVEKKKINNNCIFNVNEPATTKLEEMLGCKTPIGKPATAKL
inactive: [1] 0.008 | filanesib -0.054 | zotarolimus 0.064 | idasanutlin -0.05 | alisertib -0.038 | [2] -0.022 | gefitinib 0.03 | [3] 0 | lapatinib 0.061 | pictilisib 0.148

GNS (UniProt P15586)
inactive: [1] -0.014 | filanesib -0.041 | zotarolimus -0.05 | idasanutlin -0.002 | alisertib -0.034 | [2] -0.011 | gefitinib 0.017 | [3] 0.039 | lapatinib -0.024 | pictilisib 0.014

GCSH (UniProt P23434)
inactive: [1] -0.086 | filanesib -0.029 | zotarolimus 0.014 | idasanutlin -0.024 | alisertib 0.154 | [2] 0.03 | gefitinib 0.003 | [3] 0.001 | lapatinib -0.028 | pictilisib -0.078

FANCD2 isoform 1 (UniProt Q9BXW9)
inactive: [1] 0.054 | filanesib -0.078 | zotarolimus -0.007 | idasanutlin -0.062 | alisertib -0.037 | [2] 0.053 | gefitinib -0.033 | [3] 0.031 | lapatinib -0.025 | pictilisib 0.123

FRA10AC1 isoform 3 (UniProt Q70Z53)
Chain of UniProt Q70Z53 (Q70Z53 whole entry, looked up): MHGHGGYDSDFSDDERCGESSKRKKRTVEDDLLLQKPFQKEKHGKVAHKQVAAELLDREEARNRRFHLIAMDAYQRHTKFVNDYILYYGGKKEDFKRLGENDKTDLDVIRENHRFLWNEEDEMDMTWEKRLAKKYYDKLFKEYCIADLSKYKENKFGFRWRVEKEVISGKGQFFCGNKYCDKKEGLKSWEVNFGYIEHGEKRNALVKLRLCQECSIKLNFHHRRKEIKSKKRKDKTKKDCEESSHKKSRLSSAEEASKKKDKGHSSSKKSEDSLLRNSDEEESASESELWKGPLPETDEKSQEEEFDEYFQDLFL
inactive: [1] -0.022 | filanesib 0.179 | zotarolimus -0.049 | idasanutlin -0.319 | alisertib -0.033 | [2] 0.068 | gefitinib 0 | [3] -0.005 | lapatinib -0.064 | pictilisib -0.11

HBA1 (UniProt P69905)
inactive: [1] -0.037 | filanesib 0.02 | zotarolimus 0.068 | idasanutlin -0.044 | alisertib -0.093 | [2] -0.154 | gefitinib 0.032 | [3] 0.079 | lapatinib 0.036 | pictilisib -0.088

GLUD2 (UniProt P49448)
Chain of UniProt P49448 (P49448 whole entry, looked up): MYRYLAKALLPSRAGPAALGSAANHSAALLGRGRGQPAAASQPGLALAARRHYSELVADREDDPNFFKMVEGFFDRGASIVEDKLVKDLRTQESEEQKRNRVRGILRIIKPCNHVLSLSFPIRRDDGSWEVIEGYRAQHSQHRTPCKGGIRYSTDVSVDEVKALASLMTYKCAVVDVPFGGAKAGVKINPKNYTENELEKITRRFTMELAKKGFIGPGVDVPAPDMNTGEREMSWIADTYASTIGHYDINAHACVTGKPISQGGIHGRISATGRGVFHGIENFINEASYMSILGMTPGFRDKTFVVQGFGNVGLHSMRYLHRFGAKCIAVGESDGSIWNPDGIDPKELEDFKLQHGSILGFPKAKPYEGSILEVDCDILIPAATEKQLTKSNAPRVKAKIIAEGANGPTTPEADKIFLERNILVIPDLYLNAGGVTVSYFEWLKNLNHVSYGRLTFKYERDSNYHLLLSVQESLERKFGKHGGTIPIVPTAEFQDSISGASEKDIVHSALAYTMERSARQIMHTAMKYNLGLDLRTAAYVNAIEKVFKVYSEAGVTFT
inactive: [1] -0.041 | filanesib -0.032 | zotarolimus 0.123 | idasanutlin -0.07 | alisertib -0.06 | [2] -0.003 | gefitinib 0.061 | [3] 0.023 | lapatinib 0.191 | pictilisib 0.216

GTF2E1 (UniProt P29083)
inactive: [1] 0.042 | filanesib 0.01 | zotarolimus 0.004 | idasanutlin -0.032 | alisertib -0.026 | [2] 0.06 | gefitinib 0.013 | [3] 0.012 | lapatinib -0.037 | pictilisib -0.002

FANCI (UniProt Q9NVI1)
Chain of UniProt Q9NVI1 (Q9NVI1 whole entry, looked up): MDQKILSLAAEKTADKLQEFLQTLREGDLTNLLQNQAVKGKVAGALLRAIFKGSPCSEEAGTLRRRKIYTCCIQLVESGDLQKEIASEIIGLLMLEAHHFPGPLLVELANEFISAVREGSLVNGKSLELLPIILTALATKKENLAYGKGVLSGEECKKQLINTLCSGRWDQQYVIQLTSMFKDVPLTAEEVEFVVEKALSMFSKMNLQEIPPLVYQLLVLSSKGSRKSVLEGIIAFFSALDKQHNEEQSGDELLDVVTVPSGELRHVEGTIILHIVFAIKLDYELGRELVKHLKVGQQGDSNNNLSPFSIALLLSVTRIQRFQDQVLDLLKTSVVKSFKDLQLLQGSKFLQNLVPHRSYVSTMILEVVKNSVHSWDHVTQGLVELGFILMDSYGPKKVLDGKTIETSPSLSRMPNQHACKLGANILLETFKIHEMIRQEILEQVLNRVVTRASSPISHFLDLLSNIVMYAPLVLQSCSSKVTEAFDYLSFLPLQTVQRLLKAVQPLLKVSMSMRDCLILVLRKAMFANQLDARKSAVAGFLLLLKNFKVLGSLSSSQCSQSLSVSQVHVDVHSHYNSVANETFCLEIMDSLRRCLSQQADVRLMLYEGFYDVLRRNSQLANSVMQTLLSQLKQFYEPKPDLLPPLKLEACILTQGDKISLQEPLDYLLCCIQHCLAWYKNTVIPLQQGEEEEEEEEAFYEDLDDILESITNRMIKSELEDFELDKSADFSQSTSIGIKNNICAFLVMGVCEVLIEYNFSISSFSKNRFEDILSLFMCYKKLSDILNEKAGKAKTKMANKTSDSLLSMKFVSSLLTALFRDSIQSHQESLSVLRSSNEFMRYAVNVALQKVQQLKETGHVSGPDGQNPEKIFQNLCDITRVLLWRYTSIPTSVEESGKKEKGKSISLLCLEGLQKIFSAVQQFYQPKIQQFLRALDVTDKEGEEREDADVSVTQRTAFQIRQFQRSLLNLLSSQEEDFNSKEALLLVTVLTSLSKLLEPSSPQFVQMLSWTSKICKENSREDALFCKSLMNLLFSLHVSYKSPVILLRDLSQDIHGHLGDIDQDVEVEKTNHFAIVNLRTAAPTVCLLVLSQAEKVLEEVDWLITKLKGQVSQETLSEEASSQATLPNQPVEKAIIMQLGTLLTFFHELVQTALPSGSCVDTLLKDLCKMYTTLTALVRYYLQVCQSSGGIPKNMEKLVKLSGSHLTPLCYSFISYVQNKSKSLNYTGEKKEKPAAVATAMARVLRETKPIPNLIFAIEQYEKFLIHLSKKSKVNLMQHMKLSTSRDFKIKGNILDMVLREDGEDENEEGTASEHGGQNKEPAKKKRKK
inactive: [1] 0.004 | filanesib -0.189 | zotarolimus -0.01 | idasanutlin -0.014 | alisertib -0.015 | [2] -0.113 | gefitinib -0.034 | [3] 0.033 | lapatinib 0.001 | pictilisib 0

HEATR5B (UniProt Q9P2D3)
inactive: [1] -0.006 | filanesib -0.005 | zotarolimus -0.071 | idasanutlin 0 | alisertib 0.006 | [2] 0.039 | gefitinib -0.045 | [3] 0.033 | lapatinib 0.018 | pictilisib -0.065

ICAM1 (UniProt P05362)
inactive: [1] -0.018 | filanesib 0.132 | zotarolimus -0.038 | idasanutlin 0.042 | alisertib 0.002 | [2] 0.08 | gefitinib 0.029 | [3] 0.104 | lapatinib -0.028 | pictilisib 0

H2AZ1 (UniProt P0C0S5)
Chain of UniProt P0C0S5 (P0C0S5 whole entry, looked up): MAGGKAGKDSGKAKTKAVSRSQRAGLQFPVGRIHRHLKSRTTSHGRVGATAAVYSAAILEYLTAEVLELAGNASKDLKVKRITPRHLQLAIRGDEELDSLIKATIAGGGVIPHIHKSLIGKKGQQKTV
inactive: [1] 0.05 | filanesib 0.353 | zotarolimus -0.113 | idasanutlin 0.266 | alisertib 0.039 | [2] -0.046 | gefitinib 0.121 | [3] -0.161 | lapatinib 0 | pictilisib -0.09

GALK1 isoform 2 (UniProt P51570)
Chain of UniProt P51570 (P51570 whole entry, looked up): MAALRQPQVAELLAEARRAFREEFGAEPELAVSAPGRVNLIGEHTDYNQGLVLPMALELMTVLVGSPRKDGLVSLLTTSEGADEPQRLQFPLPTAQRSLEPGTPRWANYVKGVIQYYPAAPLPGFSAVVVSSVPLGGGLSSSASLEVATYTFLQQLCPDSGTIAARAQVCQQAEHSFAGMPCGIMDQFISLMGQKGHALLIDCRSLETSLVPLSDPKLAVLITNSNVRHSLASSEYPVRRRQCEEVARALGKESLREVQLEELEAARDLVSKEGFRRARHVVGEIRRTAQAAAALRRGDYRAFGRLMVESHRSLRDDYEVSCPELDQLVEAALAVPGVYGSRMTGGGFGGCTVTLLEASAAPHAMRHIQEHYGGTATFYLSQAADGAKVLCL
inactive: [1] -0.023 | filanesib -0.201 | zotarolimus 0.012 | idasanutlin -0.106 | alisertib -0.125 | [2] -0.049 | gefitinib -0.005 | [3] 0.036 | lapatinib 0.147 | pictilisib -0.05

HPCAL1 (UniProt P37235)
inactive: [1] -0.085 | filanesib -0.128 | zotarolimus -0.017 | idasanutlin -0.062 | alisertib 0.002 | [2] -0.012 | gefitinib -0.021 | [3] 0.06 | lapatinib -0.027 | pictilisib 0.013

GIGYF2 (UniProt Q6Y7W6)
inactive: [1] 0.005 | filanesib 0.008 | zotarolimus 0.016 | idasanutlin 0 | alisertib -0.023 | [2] 0.07 | gefitinib -0.043 | [3] -0.026 | lapatinib -0.016 | pictilisib -0.027

GTF3A (UniProt Q92664)
inactive: [1] 0.092 | filanesib -0.138 | zotarolimus 0.067 | idasanutlin -0.018 | alisertib 0.014 | [2] -0.225 | gefitinib -0.139 | [3] -0.006 | lapatinib 0.099 | pictilisib -0.042

GTF2A2 (UniProt P52657)
inactive: [1] -0.067 | filanesib -0.043 | zotarolimus -0.006 | idasanutlin -0.036 | alisertib 0.018 | [2] 0.044 | gefitinib -0.028 | [3] 0.032 | lapatinib -0.042 | pictilisib 0.041

GPKOW (UniProt Q92917)
inactive: [1] -0.055 | filanesib -0.118 | zotarolimus 0.024 | idasanutlin -0.06 | alisertib 0.039 | [2] -0.021 | gefitinib 0.047 | [3] 0.11 | lapatinib -0.005 | pictilisib -0.037

HBQ1 (UniProt P09105)
Chain of UniProt P09105 (P09105 whole entry, looked up): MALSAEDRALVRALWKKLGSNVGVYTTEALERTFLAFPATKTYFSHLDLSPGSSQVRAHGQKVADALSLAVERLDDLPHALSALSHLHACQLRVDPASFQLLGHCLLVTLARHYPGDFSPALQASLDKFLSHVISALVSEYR
inactive: [1] -0.034 | filanesib -0.027 | zotarolimus 0.051 | idasanutlin -0.023 | alisertib -0.115 | [2] -0.05 | gefitinib 0.033 | [3] 0.091 | lapatinib 0.001 | pictilisib -0.012

FUCA2 (UniProt Q9BTY2)
Chain of UniProt Q9BTY2 (Q9BTY2 whole entry, looked up): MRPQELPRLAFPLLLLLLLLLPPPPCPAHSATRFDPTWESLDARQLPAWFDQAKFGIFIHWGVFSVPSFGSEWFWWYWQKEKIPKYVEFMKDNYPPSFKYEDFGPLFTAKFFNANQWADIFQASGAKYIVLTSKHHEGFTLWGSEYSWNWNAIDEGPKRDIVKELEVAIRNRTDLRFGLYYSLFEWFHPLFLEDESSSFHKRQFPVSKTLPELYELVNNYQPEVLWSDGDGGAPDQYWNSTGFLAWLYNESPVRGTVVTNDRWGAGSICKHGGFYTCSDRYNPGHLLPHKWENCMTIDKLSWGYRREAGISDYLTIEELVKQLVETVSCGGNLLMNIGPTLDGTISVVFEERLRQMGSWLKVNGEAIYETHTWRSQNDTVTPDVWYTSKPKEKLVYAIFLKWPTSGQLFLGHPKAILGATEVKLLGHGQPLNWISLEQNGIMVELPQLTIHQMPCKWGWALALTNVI
inactive: [1] -0.094 | filanesib 0.002 | zotarolimus -0.019 | idasanutlin 0.177 | alisertib -0.044 | [2] 0.011 | gefitinib -0.013 | [3] 0.045 | lapatinib 0.025 | pictilisib 0.011

GOPC (UniProt Q9HD26)
inactive: [1] -0.059 | filanesib 0.259 | zotarolimus 0.329 | idasanutlin 0.007 | alisertib -0.026 | gefitinib 0.137 | [3] -0.146 | lapatinib 0.15 | pictilisib 0.08
active: [2] 0.668
